# Test results: PubChem BioAssay AID624483 (NMMLSC, 2012)
# About 11,000 (3.1%) of roughly 360,000 compounds were called active. Roughly 2% stayed inconclusive and do not appear here. Many of the other results were omitted from the sample, so actives are more common in it than they were. Values without a mark were called inactive. No stated cut-off is given here; in the data, active means fluorescence intensity above about 16000; inconclusive means no clear call, values can overlap the other calls; inactive means below that.
# Experiment: counter-screen for toxin protease inhibitors: compound fluorescence, primary screen, artefact control for toxin protease inhibitor project, biochemical, multiplex microsphere, HTS (AID 624483)
# Details: compound autofluorescence counterscreen, microsphere flow cytometry; stronger effect = higher value
row,SMILES,fluorescence intensity
1,CCOc1cc(C)c(Cl)cc1S(=O)(=O)n1nnc2ccccc21,10500
2,CCOc1cccc(=O)c2c(C)n(CC3CCCO3)c(C)c12 (centres undefined),22100 (active)
3,O=C1CCCC2=C1C(c1cccs1)CC(=O)N2c1ccc(F)cc1 (centres undefined),3220
4,COc1ccc(Br)c(Cn2c(C)c(C(=O)NCc3cccs3)sc2=O)c1,5140
5,CCc1ccc([C@@H]2CC(=O)[C@@H]3CN(S(=O)(=O)c4ccc(C)cc4)[C@H](c4ccc(Cl)cc4)C[C@@H]3N2S(=O)(=O)c2ccc(C)cc2)cc1,6290
6,O=C(NCc1ccccn1)[C@@H]1CCCN1C(=O)[C@@H]1CCCN1C(=O)c1ccccc1,5750
7,COc1ccc(OCCCCN2CCC(C)CC2)cc1,3010
8,CC(=O)Nc1ccc(S(=O)(=O)N2CCN(CCCOc3cc(C)ccc3C)CC2)cc1,11400
9,CCn1c(O)c(N=NC(=O)c2cccc(S(=O)(=O)N3CCCCC3)c2)c2ccccc21,2120
10,COc1ccc(S(=O)(=O)Nc2c(C)n(C)n(-c3ccccc3)c2=O)cc1,16100 (active)
11,O=C(Nc1cccc(Cc2ccccc2)c1)Nc1ccc2nc([C@@H]3O[C@H](CO)[C@@H](O)[C@H](O)[C@H]3O)[nH]c2c1,5830
12,Cc1ccc(-c2noc(CSc3nnc(-c4cccs4)n3C)n2)cc1,9700
13,Cc1nccn1-c1ccc(NC(=O)[C@H]2O[C@@H](n3cnc4c(N)ncnc43)[C@H](O)[C@@H]2O)cc1,5940
14,OC(c1ccc(Cl)c(F)c1)c1ncc(-c2ccccc2Cl)[nH]1 (centres undefined),3970
15,CCOC(=O)C1=C(CNC2CCCCC2)NC(=O)NC1c1cc(C)ccc1C (centres undefined),4280
16,Cc1nc2ccccc2c2oc(C(=O)NCCCN3CCC(C)CC3)cc12,6790
17,CCOC(=O)c1ccc(NC(=O)c2ccc(NC(=O)C3CCCO3)cc2)cc1 (centres undefined),3420
18,CCN(CC(=O)NCCc1ccccc1)S(=O)(=O)c1ccccc1,5110
19,O=C1NC[C@H](Cc2ccc(O)cc2)N(C[C@@H]2CCCN2C[C@H](Cc2ccccc2)N2C[C@H](Cc3ccccc3)N(CC3CCCCC3)C(=O)C2=O)C1=O,7010
20,COc1cccc(-c2ccc3c(c2)N(Cc2ccccc2OC)C(=O)C(C)S3)c1 (centres undefined),4210
21,CCOC(=O)C1=CN(Cc2ccc(Br)cc2)S(=O)(=O)N(C)C1C (centres undefined),2790
22,CSc1nsc(SCC(=O)Nc2cc(C(=O)O)ccc2C)n1,4170
23,O=C(COC(=O)c1n[nH]c2ccccc12)Nc1ccccc1Br,3780
24,Nc1ncnc2c1ncn2[C@@H]1O[C@H](C(=O)N2CCSC2)[C@@H](O)[C@H]1O,5590

row,SMILES,fluorescence intensity
1,CC(C)CC(=O)Nc1nnc(S(=O)(=O)N(C)c2ccc(Cl)cc2)s1,4020
2,CCc1cccc(C)c1NC(=O)CSc1nnc(-c2ccco2)n1N,23800 (active)
3,FC(F)(F)c1nnc2sc(-c3ccco3)nn12,22400 (active)
4,O=C(NCc1ccc(F)cc1)C(c1ccccc1)N(C(=O)c1csnn1)C1CC1 (centres undefined),2770
5,O=C(NCc1ccccc1)C1c2ccccc2OCC(=O)N1C1CC1 (centres undefined),5460
6,CCOc1ccc(C(=O)NCCCN2CCCC2=O)cc1,3040
7,COc1ccc(/C=N/Nc2nc3ccccc3c(=O)[nH]2)cc1,19400 (active)
8,OC(c1nnc(-c2ccccc2)o1)c1cccs1 (centres undefined),4160
9,CCC(=O)N1CCC(C)(C(=O)Nc2cc(OC)c(OC)c(OC)c2)C1 (centres undefined),3060
10,CN1CCN(c2ccc3c(c2)OC[C@H](Cc2ccccc2)NS3(=O)=O)CC1,5440
11,CCOC(=O)c1nnn(-c2nc(OC)nc(N(C)C)n2)c1-c1ccccc1,4860
12,CC1(C)CC(O)C(CCC(O)c2ccccc2)C(C)(C)N1 (centres undefined),2520
13,COc1ccccc1CSc1ncc(-c2ccc([N+](=O)[O-])cc2)[nH]1,2560
14,CCCC/C=C/c1cccc2nncn12,3130
15,CSCCC(c1nnnn1Cc1ccccc1)N1CCN(C/C=C/c2ccccc2)CC1 (centres undefined),6070
16,Cc1ccc(S(=O)(=O)N2CCN(c3ccccc3)CC2)cc1C,4010
17,CN(C)c1cccc(NC(=O)c2ccc(-c3ccc(F)c(F)c3)c3ccoc23)c1,3910
18,Cc1ccc(NC(=O)NC2CCCCC2)cc1S(=O)(=O)N1CCOCC1,3370
19,Cc1noc(C)c1C(=O)NCC1COc2ccccc2O1 (centres undefined),6410
20,Cn1c(=O)oc2cc(S(=O)(=O)NCCC(=O)NCc3ccccc3Cl)ccc21,4110
21,CC(c1ccco1)N(C(=O)Nc1ccccc1)C1CCCCC1 (centres undefined),20500 (active)
22,CCCNC(=O)C1(C)CCN(C(=O)c2ccc(F)cc2Cl)C1 (centres undefined),2840
23,CCCCc1c(-c2ccc(Cl)cc2)ncn1CCc1ccccc1OC,6340
24,CN1CCN(C(=O)c2ccc(NC(=O)c3ccc(Br)o3)cc2)CC1,5550

row,SMILES,fluorescence intensity
1,Cc1cc2ncn(CCCCOc3ccccc3)c2cc1C,17400 (active)
2,CCCCc1nc2ccc(F)cc2cc1C,6420
3,C=CCOc1ccccc1/C=N/NC(=O)Cc1ccccc1,4140
4,Cc1cccc(OCCNC(=O)CSc2ccc(C(F)(F)F)cc2[N+](=O)[O-])c1,2620
5,O=C(Nc1ccccc1N1CCN(C(=O)c2ccccc2)CC1)c1ccco1,3700
6,Cc1nc2ccc(S(=O)(=O)NCC(=O)NCCN3CCCCC3C)cc2s1 (centres undefined),3450
7,CC(C)(C)C(=O)CSc1nc2ccccc2o1,4330
8,Cn1cccc1C1(C(F)(F)F)NCCNC1=O (centres undefined),20400 (active)
9,COc1ccc(C(=O)NCc2nnc(SCCOc3ccccc3)n2C)cc1,5100
10,O=S1(=O)CC(N2CCN(Cc3ccccc3F)CC2)CN1Cc1cn(Cc2ccccc2)nn1 (centres undefined),5590
11,CCCCOCCCNC(=O)C[C@@H]1C[C@@]2(C(=O)OC)CCCCC=C2N(CCC2=CCCCC2)C1=O,6000
12,CCCCN(C1CCS(=O)(=O)C1)S(=O)(=O)c1ccc(C(C)C)cc1 (centres undefined),5460
13,CC(=O)c1cc2c(cc1N)OCO2,22400 (active)
14,C=CCn1c(SCC(=O)NCc2ccccc2)nnc1-c1cc(Br)ccc1O,20700 (active)
15,CC(OC(=O)CN1C(=O)C2CCCCC2C1=O)C(=O)Nc1ncc(Cl)cc1Cl (centres undefined),23500 (active)
16,O=C(CCC1CCCN(Cc2ccc(O)c(Cl)c2)C1)NCc1ccccc1F (centres undefined),4480
17,CCOC(=O)C1CCN(C(=O)Nc2cccc(OC)c2)CC1,3130
18,CCCCn1nc(C(=O)Nc2cccc(C(=O)NC3CC3)c2)c2ccccc2c1=O,3390
19,Cc1ccc(-c2ccnc3nc(Sc4ncc(C(F)(F)F)cc4Cl)nn23)cc1,23100 (active)
20,O=C(NCCCn1ccnc1)c1cc(-c2ccccc2)on1,3190
21,CCc1nc2ccccc2c(C(=O)NCc2ccc(OC)cc2)c1C,4980
22,Cc1cccc(NC(=O)C2CCN(C(=O)NC3CCCCC3)CC2)c1,3730
23,Cc1cccc(NC(=O)C2CCCN2S(=O)(=O)c2ccc(F)cc2)c1C (centres undefined),12300
24,CCc1nc2c(OCc3ccc(Cl)cc3Cl)cccn2c1N(C)C(=O)C(C)C,4460

row,SMILES,fluorescence intensity
1,CC1Cc2ccccc2N1C(=O)CSc1nc2ccccc2o1 (centres undefined),16300 (active)
2,CN(CC(=O)Nc1c(Cl)cccc1Cl)C(=O)CNC(=O)C1CCCCC1,4800
3,O=C(NCC(=O)N1CCC2(CC1)NCCc1[nH]cnc12)c1ccc(Br)cc1,4440
4,CCOc1ccc(-c2n[nH]c(=S)n2/N=C/c2cc3c(cc2[N+](=O)[O-])OCO3)cc1,7340
5,CCNC(=S)N1CCN(C(=O)c2ccco2)CC1,21900 (active)
6,COc1ccc(-c2cc(C(=O)N3CCN(Cc4ccc5c(c4)OCO5)CC3)on2)cc1OC,5740
7,NC(c1csc(NC(=O)Nc2cccc(C(F)(F)F)c2)n1)C1CCCCC1 (centres undefined),2870
8,Cc1cc(C(=O)N2CCCC2(C)C(=O)O)c(C)o1 (centres undefined),4080
9,Cn1cnc(S(=O)(=O)Nc2ccc3c(c2)OCCO3)c1,3290
10,CCn1c(CSc2ncccn2)nnc1SCC(=O)N1c2ccccc2CC1C (centres undefined),23500 (active)
11,CCOC(=O)c1c(NC(=O)CSc2nccc(=O)[nH]2)sc(C)c1C,4560
12,CCOC(=O)c1cccc(NC(=O)CCOc2ccccc2)c1,3720
13,COc1cccc(N(CC(=O)NC2CCCC2)C(=O)Cn2nnc(-c3ccc(C)o3)n2)c1,5040
14,CC(=O)c1ccc(Nc2nc(C(N)c3ccccc3)cs2)cc1 (centres undefined),3990
15,CCNc1nc(NC(C)C)nc(OCCOC(=O)c2ccccc2)n1,22900 (active)
16,CCOc1ccc(NC(=O)N(CCC(C)C)C(C)c2ccco2)cc1 (centres undefined),2150
17,CC1(Oc2ccc(Cl)cc2)CCN(Cc2csc3ccccc23)C1 (centres undefined),3910
18,CCCN1Cc2cccc(C(=O)Nc3ccc(S(=O)(=O)N4CCCCCC4)cc3)c2C1=O,10600
19,COC(=O)[C@]12CCCCC=C1N(CCC1=CCCCC1)C(=O)[C@H](CC(=O)N1CCSCC1)C2,5780
20,CCN(CC)C(=O)CSc1nnc(-c2cnccn2)n1-c1ccc(C)cc1,23200 (active)
21,COCCCn1c(SCC(=O)Nc2ccccc2)nnc1-c1ccncc1,3490
22,CCOc1ccccc1C1C(C(=O)OC)=CN(C)C=C1C(=O)OC,19700 (active)
